An excerpt weighted towards active compounds, which were near 1.9% of everything screened.
ATG4B inhibitor: ATG4B protease inhibitors, primary screen, biochemical, fluorescence, uHTS | AID 504462, 2011 | inhibition, % at 8.33 µM | ATG4B cleavage of LC3-PLA2, NBD-HPC fluorescence, 1 h | 340,000 compounds, 0.51% hits | Cysteine protease ATG4B (Homo sapiens), Q9Y4P1; in the data active = inhibition above about 40%
Cardio protect: cardioprotection against H2O2-induced cell death, primary screen, uHTS, H9c2 cells, ATPLite luminescence; H9c2 cardiomyocytes, H2O2 injury protection, 2 h; 360,000 compounds, 0.63% hits; protection from H2O2 cell death, % at 20 µM;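 active = compounds giving at least 50% protection of heart cells from peroxide-induced death in the single-dose screen, raw or plate-pattern-corrected value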
PP5 primary: PP5 phosphatase inhibitors, primary screen, biochemical, fluorescence; Serine/threonine-protein phosphatase 5 (Homo sapiens), P53041; purified PP5c, OMFP substrate fluorescence; inhibition, % at 6.7 µM; 320,000 compounds, 0.18% hits;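 active = inhibition above the campaign's mean inhibition across all tested compounds plus 3 SD, cut at about 9.5% in these data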
Target sequence (P53041 whole entry, looked up): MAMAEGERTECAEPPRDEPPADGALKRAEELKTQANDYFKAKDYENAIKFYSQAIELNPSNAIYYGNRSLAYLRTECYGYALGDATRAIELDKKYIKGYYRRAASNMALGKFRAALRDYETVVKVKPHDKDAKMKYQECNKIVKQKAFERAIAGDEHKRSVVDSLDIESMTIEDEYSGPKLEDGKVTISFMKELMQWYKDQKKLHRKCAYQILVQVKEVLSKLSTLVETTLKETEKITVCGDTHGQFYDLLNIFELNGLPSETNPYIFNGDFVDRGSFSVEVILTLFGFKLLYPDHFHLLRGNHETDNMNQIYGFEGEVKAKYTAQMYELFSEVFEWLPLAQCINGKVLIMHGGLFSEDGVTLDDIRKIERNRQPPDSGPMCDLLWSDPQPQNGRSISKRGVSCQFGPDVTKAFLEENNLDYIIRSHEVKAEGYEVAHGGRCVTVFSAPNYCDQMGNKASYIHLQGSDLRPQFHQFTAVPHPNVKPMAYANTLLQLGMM
PP1 counter: PP1-alpha phosphatase inhibitors, primary screen, counter-screen for PP5 inhibitor project, biochemical, fluorescence, OMFP substrate, single point; Serine/threonine-protein phosphatase PP1-alpha catalytic subunit (Homo sapiens), P62136; purified PP1alpha; inhibition, % at 6.7 µM; 320,000 compounds, 0.9% hits;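 active = inhibition above the mean inhibition of all tested compounds plus 3 SD, computed separately for each screening campaign, cut at about 15% in these data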
PP5 conf: PP5 phosphatase inhibitors, confirmation, biochemical, fluorescence, human. shares compounds with PP5 primary. Purified PP5, fluorogenic phosphatase substrate. inhibition, % at 6.7 µM. 460 compounds, 22% hits. AID 2331, 2010; in the data active = inhibition above about 9.5%
PP1 inh counter: PP1 phosphatase inhibitors, counter-screen for PP5 inhibitor project, biochemical, fluorescence, triplicate; shares compounds with PP5 primary; PP1 enzyme, fluorescent phosphatase substrate; inhibition, % at 6.7 µM; 460 compounds, 4% hits; in the data active = inhibition above about 16%
PP1 inh confirm: PP1 phosphatase inhibitors, confirmation, biochemical, fluorescence, OMFP substrate, triplicate; purified PP1alpha; shares compounds with PP1 counter; inhibition, % at 6.7 µM; 1,900 compounds, 52% hits;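 active = mean PP1 inhibition above a set limit taken from the earlier primary screen, cut at about 15% in these data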
PP5 counter: PP5 phosphatase inhibition by PP1 hits, confirmation, counter-screen for PP1 inhibitor project, biochemical, fluorescence, triplicate. shares compounds with PP1 counter. purified PP5c, OMFP fluorescence. inhibition, % at 6.7 µM. 1,900 compounds, 4% hits;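 active = mean PP5 inhibition over triplicate wells above about 9.5% taken from the earlier PP1 screen, limit read from the data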
A number is an active result; - = inactive; . = no result given.

SMILES | ATG4B inhibitor | Cardio protect | PP5 primary | PP1 counter | PP1 inh confirm | PP5 counter | others
Cc1nccc2c1[nH]c1ccc(Br)cc12 | - | - | - | 20.9 | - | -
CCOC(=O)[C@@]1(C#N)C(c2ccc(Cl)c(Cl)c2)[C@H](C(N)=O)N2C=C(C(C)=O)C=C[C@H]21 (stereo not given in full) | - | - | - | - | . | .
O=P(O)(O)CN1CCNCCN(CP(=O)(O)O)CCNCC1 | - | - | . | . | . | .
CCCCCn1c(=O)c(C(=O)Nc2ncccc2C)c(O)c2ccccc21 | - | - | - | 25.4 | 21.7 | -
Nc1cccc(SC2CC(=O)N(c3ccc(Cl)cc3C(=O)c3ccccc3)C2=O)c1 (stereo not given) | . | - | . | . | . | .
COc1ccc(Cn2c(N)c(C(=O)NCc3ccco3)c3nc4ccccc4nc32)cc1 | - | - | 11.1 | - | . | . | PP5 conf=11.3;PP1 inh counter=-
COC(=O)C1=C(c2ccc(OC)c(OC)c2)C[C@@H]2CC[C@H]1N2C(=O)N1CCOCC1 | - | - | - | - | . | .
C=C1[C@H]2CC[C@H]3[C@]4(C)C[C@H](O[C@H]5O[C@H](CO)[C@@H](OS(=O)(=O)O)[C@H](OS(=O)(=O)O)[C@H]5OC(=O)CC(C)C)C[C@@H](C(=O)O)[C@H]4CC[C@]3(C2)[C@H]1O | - | - | - | - | . | .
O=c1[nH]c(=S)[nH]c(O)c1/C=N/N1CCOCC1 | - | - | - | - | . | .
COC(=O)C1=C(c2ccc(-c3ccccc3)c(F)c2)C[C@@H]2CC[C@H]1N2C(=O)NCCNC(C)=O | - | - | - | - | . | .
Cc1cc(O)c2c(c1)C(=O)C13C(=C2O)C(=O)[C@H]2[C@@H](O)[C@@H]1[C@H]1[C@H](O)[C@@H]3C(=O)C3=C(O)c4c(O)cc(C)cc4C(=O)C312 (stereo not given in full) | - | - | - | 39.9 | 33.5 | -
O=C(O)C1C2c3ccccc3C(O)C1(C(=O)O)c1ccccc12 (stereo not given) | - | - | . | . | . | .
CN1C[C@H](CO)C=C2c3cccc4[nH]cc(c34)C[C@H]21 | - | - | - | 31.6 | - | -
CCN(CC)c1ccc(N=Cc2c(O)n(-c3ccccc3C)c(=O)[nH]c2=O)cc1 | - | - | - | - | . | .
CSc1nc(Cl)c(Br)c(N2CC2)n1 | - | 50.7 | . | . | . | .
O=C1NC(=O)N(Cc2ccco2)C(=O)/C1=C/c1ccc(-c2cccc([N+](=O)[O-])c2)o1 | - | - | - | 33.4 | 15.9 | -
O=c1[nH]c2ccccc2n1CCCN1CCC(n2c(=O)[nH]c3cc(Cl)ccc32)CC1 | - | 62.8 | - | - | . | .
CN(C)[C@@H]1C(=O)C(C(N)=O)=C(O)[C@@]2(O)C(=O)C3=C(O)c4c(O)cccc4[C@@](C)(O)C3C[C@@H]12 (stereo not given in full) | - | - | - | - | . | .
CC(C)(C)C(=O)Cn1c(NCCCl)nc2ccccc21 | - | - | - | - | . | .
NC(N)=N/N=C/c1cn(-c2ccccc2)nc1-c1cccs1 | - | - | - | 16.8 | . | .
O=C(N/N=C/c1c(O)n(Cc2ccc(F)cc2)c(=O)[nH]c1=O)c1ccccc1O | - | - | - | 20.6 | - | -
COC(=O)C1=C(c2cccc(OCc3ccccc3)c2)C[C@@H]2CC[C@H]1N2C(=O)NCc1ccc(C(C)(C)C)cc1 | - | - | - | 19.6 | - | -
CCOC(=O)[C@]1(C#N)[C@@H]2C=CC(C(N)=O)=CN2[C@@H](C(N)=O)[C@@H]1c1ccc(F)cc1 | 48.2 | - | - | - | . | .
Clc1ccc(COC(Cn2ccnc2)c2ccc(Cl)cc2Cl)c(Cl)c1 (stereo not given) | - | - | - | 22.8 | 27.2 | -
CCCCn1c(NC(=O)c2ccco2)c(C(=O)OCC)c2nc3ccccc3nc21 | - | - | 9.6 | - | . | . | PP5 conf=36.6;PP1 inh counter=-
SMILES | ATG4B inhibitor | Cardio protect | PP5 primary | PP1 counter | PP1 inh confirm | PP5 counter | others
CCCCCc1cc(O)c2c3c(c(=O)oc2c1)CN(C)CC3 | - | - | - | - | . | .
CCOc1ccccc1-n1c(O)c(C=Nc2ccc(N(CC)CC)cc2)c(=O)[nH]c1=O | - | - | 12.1 | - | . | . | PP5 conf=-;PP1 inh counter=-
CC(C)[C@H]1C(=O)N2CCC[C@H]2[C@]2(O)O[C@](NC(=O)[C@@H]3C=C4c5cccc6[nH]cc(c56)C[C@H]4N(C)C3)(C(C)C)C(=O)N12 | - | - | - | - | . | .
O=C(O)C1C2CCC(O2)C1C(=O)Nc1cccc(Br)c1 (stereo not given) | - | - | 68.6 | 69.1 | - | 18.6
O=c1[nH]c(O)c(/C=C2\C=Nc3ccc(OCc4ccccc4)cc32)c(=O)[nH]1 | - | - | - | 19.4 | 24.2 | -
COC(=O)C1=C(c2cccc(OCc3ccccc3)c2)C[C@@H]2CC[C@H]1N2C(=O)NCc1ccc(N(C)C)cc1 | - | - | - | - | . | .
Cc1cc(C(=O)O)c(C)n1C1CC1 | - | - | - | - | . | .
COc1ccc(OC)c(C(O)C2CCCCN2)c1 (stereo not given) | - | - | - | - | . | .
C[C@]12CCC3C(CC[C@H]4C[C@H](O)[C@H](O)C[C@]34C)C1CC[C@@H]2O (stereo not given in full) | - | - | . | . | . | .
CN(C)[C@@H]1C(=O)C(C(N)=O)=C(O)[C@@]2(O)C(=O)C3=C(O)c4c(O)cccc4[C@@](C)(O)[C@H]3[C@H](O)[C@@H]12 | - | - | - | 44.0 | 19.7 | -
CCOC(=O)[C@@]1(C#N)[C@@H]2C=CC(C(N)=O)=CN2[C@@H](C(N)=O)[C@@H]1c1cccc(Cl)c1 | 93.8 | - | - | - | . | .
COC(=O)C1=C(c2ccc(-c3ccccc3)c(F)c2)C[C@@H]2CC[C@H]1N2C(=O)NCc1cccc2ccccc12 | - | - | - | 23.1 | - | -
O=C1N(c2nncs2)CCN1[N+](=O)[O-] | - | - | - | - | . | .
CC1=C(C)CC2(C(=O)NC(=O)NC2=O)C(C)C1 (stereo not given) | - | - | . | . | . | .
CSc1ccccc1C(=O)C1CCCN(Cc2ccn[nH]2)C1 (stereo not given) | - | - | - | - | . | .

Assay outcomes (PubChem)
